These results are taken from PubChem BioAssay.

Active and inactive are the calls of the source. No rule for the calls is given here.

A word on the inhibition: it is the relative decrease from the control value, in per cent.

L-lactate dehydrogenase (Plasmodium falciparum (isolate CDC / Honduras)), sequence (Q27743 whole entry, looked up): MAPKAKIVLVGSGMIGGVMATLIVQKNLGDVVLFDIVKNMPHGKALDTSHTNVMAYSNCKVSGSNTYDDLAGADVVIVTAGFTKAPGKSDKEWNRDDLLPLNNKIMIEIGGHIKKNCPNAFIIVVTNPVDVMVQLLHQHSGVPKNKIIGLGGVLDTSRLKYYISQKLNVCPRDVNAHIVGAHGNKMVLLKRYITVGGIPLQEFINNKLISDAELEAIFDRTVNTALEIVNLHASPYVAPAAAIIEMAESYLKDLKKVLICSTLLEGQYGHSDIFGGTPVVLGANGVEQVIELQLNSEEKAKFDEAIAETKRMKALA

One experiment has as its target L-lactate dehydrogenase (Plasmodium falciparum (isolate CDC / Honduras)) (UniProt Q27743). As to the kind of experiment: PfLDH activity inhibition – cell lysate, 3D7 strain, counter-screen for P. falciparum growth inhibition project (AID 2304).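 Also: 0% = vehicle and 100% = reference inhibitor.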 The following applies: P. falciparum 3D7 crude extract, LDH APAD/NBT absorbance; at 2 µM; active compounds read high. Background: A counterscreen serves to expose hits that act by an unwanted route or on another target.
On to `CC(=O)Nc1nnc(SCc2c(C)cc(C(C)(C)C)cc2C)s1`, for which the inhibition was -4% (inactive).

`Nc1ccc(-c2ccc(NC(=O)Nc3ccccc3)cc2)cn1`: the inhibition is -1% (inactive).

In the case of `COc1cccc2c(NCCNc3ccnc4c(OC)cccc34)ccnc12`, the inhibition was 0% (inactive).

Test system in a further experiment: not listed separately
As to the kind of experiment: inhibition of 3D7 malaria parasite growth – strain 3D7 (AID 2306).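 Also: 0% = DMSO wells and 100% = chloroquine plus artemisinin control wells.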 The note with it: P. falciparum 3D7 erythrocytic growth, LDH absorbance, 72 h; at 2 µM; active compounds read high.
Turning to `CN1CCN(c2ccnc3cc4c(cc23)N(C(=O)Nc2ccc3c(c2)CCCC3=O)CC4)CC1`, the growth inhibition was 100% (active).

For the compound `CCCCOC(=O)NCCCC[C@H](NC(=O)OC(C)(C)C)C(=O)N[C@H](C(=O)OC(c1ccccc1)c1ccccc1)[C@H]1O[C@@H](n2ccc(=O)[nH]c2=O)[C@@H]2OC(C)(C)O[C@@H]21`, the growth inhibition is 87% (active).

`COCCNCc1ccc(-c2cccc(CNc3ccc(OC)cc3)c2)cc1`: the growth inhibition was 94% (active).

Take `Cc1ccc(NC(=O)c2ccc3ncccc3c2)cc1OC1CCN(Cc2ccc(F)cc2)C1` (stereo not drawn): the growth inhibition is 83% (active).

Turning to `Cc1ccc(CCC(C)NCC(O)c2cccc(Cl)c2)cc1` (stereo not drawn), the growth inhibition is 97% (active).

As for `CCCNC(=O)Nc1cc2cc(-c3cccc(CN4CCCCC4)c3)ccc2n2c(C)nnc12`, the growth inhibition is 100% (active).

For the compound `CCC[C@@H]([C@@H](CC1CCCCC1)C(=O)N[C@@H](CCCCNS(C)(=O)=O)C(=O)Nc1nccs1)N(O)C=O`, the growth inhibition is 101% (active).

Turning to `COc1cc(O)c2c(=O)c(OC)c(-c3cccc(Cl)c3OC3O[C@H](CO)[C@@H](O)[C@H](O)[C@H]3O)oc2c1OC` (stereo partly drawn), the growth inhibition was 101% (active).

Consider `Nc1nc(N)c2cc(NC(=O)c3ccc(Cl)c(Cl)c3)ccc2n1`, for which the growth inhibition is 100% (active).

`CN1CCN(CC2(Nc3nccc(NCCc4cn(C)c5ccccc45)n3)CCCCC2)CC1`: the growth inhibition was 91% (active).

`COc1cc(Cc2cnc(N)nc2N)cc(OCCCCCC(=O)O)c1OC`: the growth inhibition is 95% (active).

On to `Cc1cc(-c2cccc(CNCc3ccccc3)c2)ccc1S(=O)(=O)NCCN1CCCC1`, for which the growth inhibition was 98% (active).

With `CC1CN(Cc2cccc(C#N)c2)CCN1c1ccc(NC(=O)c2cccs2)cc1` (stereo not drawn), the growth inhibition is 94% (active).

Regarding `Cc1cc(N[C@@H](Cc2ccccc2)C(=O)NCc2cccc(F)c2)nc(NCCCOC(C)C)n1`, the growth inhibition was 101% (active).

For the compound `O=C(Nc1ccccc1Oc1ccccc1)NC1CCN(c2ccnc3cc(Cl)ccc23)C1` (stereo not drawn), the growth inhibition is 99% (active).

Regarding `CCCOc1ccc(CCCON2C(N)=NC(N)=NC2(C)C)cc1`, the growth inhibition was 95% (active).

As to `CC(=O)NC(c1cccs1)c1cc(Cl)c2cccnc2c1O` (stereo not drawn), the growth inhibition was 94% (active).

As to `CC(Nc1ncc(-c2ccsc2)c(-c2nccs2)n1)c1ccc2c(c1)OCCO2` (stereo not drawn), the growth inhibition is 81% (active).

As to `O=C(/C=C/c1ccc(Cl)c(Cl)c1)NCCCCCN1CCC(NC(=O)Nc2ccc(OC(F)F)cc2)CC1`, the growth inhibition is 101% (active).

Consider `O=C(Nc1ccc(OC2CCN(Cc3ccsc3)C2)c(Cl)c1)c1ccsc1` (stereo not drawn), for which the growth inhibition was 85% (active).

Regarding `CCn1c(-c2nc(-c3ccc4c(c3)OCO4)cnc2N)nc2cnccc21`, the growth inhibition is 100% (active).

For the compound `Cc1cc(-c2ccc3c(c2)CCN(CCCOc2ccc4c(c2)CCN4C(=O)/C=C/c2ccccc2Cl)CC3)no1`, the growth inhibition was 88% (active).

Take `O=C(c1ccc(Cl)cc1)N1CCCC(C(=O)N(Cc2nnc(-c3ccccc3Cl)o2)C2CC2)C1` (stereo not drawn): the growth inhibition was 95% (active).

For `O=C(CNC(=O)c1ccc(O)cc1)Nc1cccc(-c2cccc(-c3nc4ccc(C(F)(F)F)cc4[nH]3)c2)c1`, the growth inhibition is 96% (active).

Consider `O=c1cc(N2CCNCC2)c(Cl)nn1Cc1ccc(NS(=O)(=O)c2ccc(Oc3ccccc3)cc2)cc1`, for which the growth inhibition was 102% (active).

Turning to `Cc1ccc(O)cc1Nc1ccnc2ccc(-c3csc(CNCCN4CCOCC4)n3)cc12`, the growth inhibition was 101% (active).

Take `CN(C)CCNc1ncnc2c1[nH]c1ccc(Cl)cc12`: the growth inhibition is 100% (active).

`CCc1ccc(CN2CCC(NC(=O)c3ccc(-c4ccc(N(C)C)cc4)s3)CC2)cc1`: the growth inhibition is 84% (active).

Turning to `Nc1ccc(Nc2ccnc3ccc(C(F)(F)F)cc23)cc1O`, the growth inhibition is 98% (active).

As to `O=C(Nc1ccc(Oc2ccccc2)cc1)N1CCC(CCN2CCC(c3c[nH]c4ccccc34)CC2)CC1`, the growth inhibition is 100% (active).

As to `CN1CCC(NCc2ccc(-c3ccc(C(F)(F)F)cc3)cc2)CC1`, the growth inhibition is 99% (active).

In the case of `O=C(/C=C/c1ccc(Cl)c(Cl)c1)NCCCCCCN1CCCN(C(=O)Nc2ccc(C(F)(F)F)cc2)CC1`, the growth inhibition was 100% (active).

As to `COc1ccccc1NC(=O)NC1CCN(CCCCCNC(=O)/C=C/c2ccc(Cl)c(Cl)c2)CC1`, the growth inhibition was 100% (active).

As to `Oc1cccc(Nc2nc(NCc3ccco3)c3ccccc3n2)c1`, the growth inhibition is 103% (active).

As for `COCCNC(=O)c1ccc(OC2CCN(Cc3ccc(F)c(F)c3)CC2)c(Cl)c1`, the growth inhibition is 88% (active).
